Test results reported in PubChem BioAssay AID1928 (Vanderbilt High Throughput Screening Facility, 2009).

The molecules below were run against Muscarinic acetylcholine receptor M5 (Homo sapiens) (UniProt P08912) (assay: hM5 positive allosteric modulation, ACh fold-shift, SAR follow-up, selectivity assay for M4 PAM project, cell-based, analogs, calcium (AID 1928)). Conditions: hM5-expressing cells, ACh CRC fold-shift; series mostly up to 1 µM; ACh response, % max: at the top concentration; call rule not given here.
Muscarinic acetylcholine receptor M5 (Homo sapiens), sequence (P08912 whole entry, looked up): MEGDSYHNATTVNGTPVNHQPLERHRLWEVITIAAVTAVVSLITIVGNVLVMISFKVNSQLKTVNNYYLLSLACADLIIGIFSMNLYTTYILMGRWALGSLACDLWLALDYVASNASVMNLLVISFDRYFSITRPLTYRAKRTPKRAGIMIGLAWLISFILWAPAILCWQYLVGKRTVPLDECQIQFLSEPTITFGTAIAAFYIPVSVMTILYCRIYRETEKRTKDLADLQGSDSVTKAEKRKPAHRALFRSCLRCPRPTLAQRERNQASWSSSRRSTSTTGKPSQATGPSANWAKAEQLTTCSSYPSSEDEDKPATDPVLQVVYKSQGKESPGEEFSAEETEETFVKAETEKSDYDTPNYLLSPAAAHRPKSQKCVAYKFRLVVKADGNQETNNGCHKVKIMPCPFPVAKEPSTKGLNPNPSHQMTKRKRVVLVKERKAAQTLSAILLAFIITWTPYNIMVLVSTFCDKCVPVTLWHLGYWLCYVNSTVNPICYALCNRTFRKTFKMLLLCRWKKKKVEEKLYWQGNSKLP

ACh response, % max, inactive:
Cc1cc(OCc2ccncc2)nc2sc(C(=O)NCc3cccc(F)c3F)c(N)c12 92.3
COc1ccc(CNC(=O)c2sc3nc(OCc4ccncc4)cc(C)c3c2N)cc1 96.3
Cc1cc(OCc2ccncc2)nc2sc(C(=O)NCc3cc(F)ccc3F)c(N)c12 92.8
Cc1cc(OCCN2CCOCC2)nc2sc(C(=O)NC(C)(C)C)c(N)c12 93.7
